Measured values from the supplement of paper PMC6555819.

Assays:
Assay in all cases: PBM binding z-score (relative to random genomic background probes); higher = stronger binding; sequences stand for … in GC…GCGATTGACAGCGTAGAATGAAGG
[1] = system: RARb homodimer (NR concentration 270 nM)
In short: (§1)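 Random background probes are the reference for binding z-scores. These scores derive from regression-normalized fluorescence on custom Agilent 4×180K protein-binding microarrays incubated 1 h with ligand-free nuclear receptor dimers. Binding was detected with antibodies against each partner (one per run).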

[2] = system: RARg:RXRa (NR concentration 270 nM, RXRa partner concentration 90 nM)
In short: as §1

[3] = system: RARg homodimer (NR concentration 270 nM)
In short: as §1

[4] = system: RXRa DBDmut IVT, anti-RXR (DBD mutation: RXRa K156A/R161A, NR concentration 90 nM)
In short: as §1

[5] = system: RXRa homodimer (NR concentration 180 nM)
In short: as §1

[6] = system: THRa:RXRa (NR concentration 90 nM, RXRa partner concentration 90 nM)
In short: as §1

[7] = system: THRa homodimer (NR concentration 90 nM)
In short: as §1

[8] = system: VDR homodimer (NR concentration 270 nM)
In short: as §1

Sequence	PBM binding z-score [1]	PBM binding z-score [2]	PBM binding z-score [3]	PBM binding z-score [4]	PBM binding z-score [5]	PBM binding z-score [6]	PBM binding z-score [7]	PBM binding z-score [8]
CTATGTAGGTTAAGGGCGTCATTCAGTTTGAAAG	0.798	0.63	0.752	0.53	0.739	1.42	0.232	0.4
CTATGTAGGTTAAGAGGGTCATTCAGTTTGAAAG	3.03	3.16	2.3	1.33	3.33	2.42	0.33	3.39
AATACAGGGTCACTTGGCCAGAGTAGGTACGAAT	3.25	5.22	5.19	3.11	5.25	3.37	1.15	2.85
CAAACTAGGTCAAGAGGTCAAAGGCCGCTTCCCG	5.53	8.17	7.84	2.67	7.98	4.21	2.35	4.46
CGAACTAGGTCACCAGGACATTGAAGAGGTTGGA	3.54	4.42	5.21	1.95	3.45	3.48	2.06	1.1
TCGAGTAGGTTACGGGGGCATCCAGGGATGAAGA	2.2	3.36	2.37	1.27	2.88	3.66	1.12	2.47
TCGAATAGGTTACGGGGGCATTCAGGGATGAAGA	2.78	4.18	3.02	2.78	3.99	4.29	1.9	3.3
CGAACTAGGACACCAGGACAGTGAAGAGGTTGGA	0.545	0.367	0.797	0.0708	0.0879	1.83	1.24	0.472
CTATGTAGGTTAAGGGGGTGATTCAGTTTGAAAG	1.97	2.23	1.77	1.42	2	2.21	1.73	2.22
ATACGTAGGTTATCGGGTCATTCAGTTTGCGCAT	2.77	3.41	2.36	1.77	3.41	3.18	2.93	3.86
CTATGTAGGTTAAGGGGTTCATTCAGTTTGAAAG	1.75	1.88	1.04	2.79	2.55	1.92	0.473	7.01
CCTAGTTGGCCAAGGTCACACACGCTATAGGTAC	4.08	4.16	4.16	2.02	4.27	3.96	3.61	3.38
CTTAGTTGGTCAGGAGGTCACACACCGGATATGA	4.33	5.21	4.53	1.06	4.99	3.67	2.65	2.74
ATACGTAGGTTACATCCGGGTCATTCAGGCTATG	2.79	3.59	2.17	0.372	3.06	3.81	2.5	2.66
ATCGAAAGGTCGAAGGTGAGTCTACCCACCCGAA	2.48	4.41	3.67	0.805	5.11	2.24	-0.0307	0.891
TTTAGTTGGTCAAAGGTCACACACTCGAAATGCG	5.1	7.25	6.17	1.17	8.07	4.04	2.03	2.6
CCGAGTAGGTTACGAGGGGGCATTCACTGCGAAT	2.02	3.01	2.43	1.06	1.98	3.81	0.568	2.51
CCTGCTAGGTCAAGGGTCAGCTAAAGCAGCTCGC	4.91	6.68	6.43	1.48	7.49	3.95	1.24	1.03
ACTAGCAGGCCAAGAGTCACTCAAGATTAGTCCG	0.0309	0.304	0.413	-0.426	0.599	0.162	-0.533	-0.0236
CGTCCAAGGTCAAGGTGAGTGAAAGAGACTCGAA	3.64	5.92	6.65	3.37	6.02	3.8	2.86	1.94
CCTGCTAGGACAATGGTCAGCTAAAGCAGCTCGC	-0.0607	-0.421	-0.262	0.179	-0.865	0.0505	-0.399	-0.794
TAGCCTAGGTCATGGGCCAGTTTACCACGCGAAC	3.04	4.68	4.8	0.567	4	3.22	1.42	0.669
CGTCCAAGCTCAGCAGGTCAGTGAAAGCGACGTG	1.73	0.644	1.1	-0.071	0.158	0.642	-0.345	-0.808
CCTACTGGGCCATTCAGAGGTCACTGATCATATG	4.51	4.5	3.57	0.354	3.71	3.48	1.72	1.85
CCTAGTTGGTCAAGGTAACACACGCTATAGGTAC	1.22	0.88	1.36	0.599	0.724	1.85	1.57	0.864
CTATGTAGCTTAAGGGGGTCATTCAGTTTGAAAG	3.58	4.42	3.15	2.56	5.27	3.69	2.41	6.05
ATATGCAGGTTAGGGTCATTCAGAAAGTAGGGAA	3.2	4	3.17	2.15	5.23	3.89	2.86	3.64
CTAACTAGGTCAAAGGACAGTGAAAGGCGACGTA	3.08	4.05	4.84	1.68	2.97	2.58	0.419	0.409
